The source of these data is PubChem BioAssay (NCI).

This is part of a sample that, as a whole, favours compounds with a hit. Of some 83,000 tested, about 20% had one in any assay.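 Compound tested at a single concentration for 48 hours in 96-well plates; a percent growth value below 10 was scored as active.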 Unmarked numbers belong to inactive results. Activity calls are given as the source filed them.

Assay in all cases: NCI-60 one-dose screen, 48 h (100 = growth as untreated, 0 = no growth, -100 = all killed)
For one test, the system named is T-47D breast. The settings on record: 10 µM unless noted.
The next test has as its system BT-549 breast. The settings on record: 10 µM unless noted.
Another test has as its system MDA-MB-435 melanoma. To be noted: 10 µM unless noted.
For a further test, the system named is SW-620 colon. The settings on record: 10 µM unless noted.
In another test the test system is MCF7 breast. The settings on record: 10 µM unless noted.
The next test concerns HCT-116 colon. To be noted: 10 µM unless noted.
The next test relates to HCC-2998 colon. To be noted: 10 µM.
For the next test, the system named is KM12 colon. To be noted: 10 µM unless noted.

Take `CC[C@H](Nc1ncnc2nc[nH]c12)c1nc2cccc(F)c2c(=O)n1-c1ccccc1`: the growth in the test on T-47D breast is -4.25% (active); with BT-549 breast, 40.2%; with MDA-MB-435 melanoma, 82.6%; with SW-620 colon it was 78.3%; in the test with MCF7 breast, 54.4%; in the test with HCT-116 colon, 65.5%. For the same molecule, the figures for the growth in the test with HCC-2998 colon and with KM12 colon were 85.9% and 84.6%, respectively.

On to `Cc1cc2c(-c3nc4ccccn4c3NC34CC5CC(CC(C5)C3)C4)c(O)c(O)cc2c(O)c1-c1c(C)cc2c(-c3nc4ccccn4c3NC34CC5CC(CC(C5)C3)C4)c(O)c(O)cc2c1O`, for which the growth was -0.388% (active) in the test on T-47D breast; 9.45% (active) with BT-549 breast; 16.5% with MDA-MB-435 melanoma; 23.5% with SW-620 colon; 12.3% in the test with MCF7 breast; 12% in the test on HCT-116 colon. The growth is 31% in the test with HCC-2998 colon and 19.8% in the test with KM12 colon.

Regarding `C=CC(=O)N1CCC[C@@H](n2nc(-c3ccc(Oc4ccccc4)cc3)c3c(N)ncnc32)C1`, the growth in the test with T-47D breast is 0.0664% (active); in the test with BT-549 breast, 34.6%; with MDA-MB-435 melanoma, 59.6%; in the test with SW-620 colon, 95.2%; in the test with MCF7 breast, 52.6%; in the test with HCT-116 colon, 59.8%. For the same molecule, the growth in the test with HCC-2998 colon was 103%; in the test on KM12 colon, 53.6%.

For `CCn1cc(-c2ccnc3[nH]c(-c4cccc(CN(C)C)c4)cc23)c(-c2ccc(NC(=O)N(C)C)cc2)n1`, the growth in the test with T-47D breast was 58%; with BT-549 breast, 14.1%; in the test on MDA-MB-435 melanoma, 51.3%; with SW-620 colon it was 2.66% (active); in the test with MCF7 breast, 16.1%; in the test on HCT-116 colon, 8.47% (active). Further, the growth in the test on HCC-2998 colon is 60%; with KM12 colon it was 11.1%.

In the case of `Cn1ccnc1C(=O)/C=C/c1ccc(CC(=O)Nc2ccc(S(F)(F)(F)(F)F)cc2)cc1`, the growth is -7.73% (active) with T-47D breast; -50.6% (active) in the test on BT-549 breast; 15.1% with MDA-MB-435 melanoma; 3.88% (active) in the test with SW-620 colon; 10.2% in the test with MCF7 breast; -63.5% (active) with HCT-116 colon. The growth is -65.1% (active) in the test on HCC-2998 colon and -56.9% (active) in the test on KM12 colon.

As to `Cc1[nH]n(C(N)=S)c(=O)c1N=Nc1ccc(S(=O)(=O)Nc2ccncn2)cc1`, the growth in the test with T-47D breast was 109%; in the test on BT-549 breast it was 143%; in the test with MDA-MB-435 melanoma it was 136%; in the test on SW-620 colon it was 102%; in the test with MCF7 breast, 88.1%; in the test on HCT-116 colon it was 112%. Also, the growth with HCC-2998 colon was 105%; with KM12 colon, 99.5%.

Regarding `COC(=O)[C@H](Cc1ccccc1)NC(=O)[C@@H](OC)[C@@H]1Cc2cc3cc(OC4CC(OC5CC(O)C(O)C(C)O5)C(O)C(C)O4)c(C)c(O)c3c(O)c2C(=O)[C@H]1OC1CC(OC2CC(OC3CC(C)(O)C(O)C(C)O3)C(O)C(C)O2)C(O)C(C)O1` (some centres undefined), the growth with T-47D breast is 2.51% (active); in the test with BT-549 breast it was -62.4% (active); in the test with MDA-MB-435 melanoma, -69.4% (active); in the test on SW-620 colon, 6.79% (active); with MCF7 breast, 3.21% (active); in the test with HCT-116 colon, 1.85% (active). In addition, the figures for the growth with HCC-2998 colon and with KM12 colon were -45.2% (active) and -5.45% (active), respectively.

For `Cc1cc(C(=O)NOCCO)c(Nc2ccc(I)cc2F)n(C)c1=O`, the growth in the test with T-47D breast is 103%; in the test on BT-549 breast, 85.7%; with MDA-MB-435 melanoma it was 35.4%; in the test on SW-620 colon, 24.8%; with MCF7 breast, 94.7%; with HCT-116 colon, 15.2%. Also, the growth in the test on HCC-2998 colon was -16.6% (active); in the test with KM12 colon, 28.4%.

Regarding `CC/C(=C(\c1ccc(OCCN2CCCCCCC2)cc1)c1ccc(OC(=O)C2CCCCC2)cc1)c1ccc(Cl)cc1`, the growth was 77.4% with T-47D breast; 116% in the test with BT-549 breast; 99.8% in the test on MDA-MB-435 melanoma; 95.5% in the test on SW-620 colon; 48.5% with MCF7 breast; 87.3% in the test on HCT-116 colon. Moreover, the growth in the test with HCC-2998 colon is 109%; in the test with KM12 colon it was 97.1%.

`CN(C)C/C=C/C(=O)Nc1cc2c(Nc3ccc(F)c(Cl)c3)ncnc2cc1O[C@H]1CCOC1`: the growth was -6.55% (active) with T-47D breast; -1.8% (active) with BT-549 breast; 2.71% (active) in the test on MDA-MB-435 melanoma; -22.6% (active) with SW-620 colon; 3.59% (active) in the test with MCF7 breast; -59.8% (active) with HCT-116 colon. Further, the growth is -71% (active) in the test with HCC-2998 colon and -0.867% (active) in the test on KM12 colon.

For `Cc1sc2c(c1C)c(=O)nc1c(-c3nc4ccccc4s3)n[nH]n12`, the growth was 85.2% in the test on T-47D breast; 101% with BT-549 breast; 110% with MDA-MB-435 melanoma; 104% with SW-620 colon; 79.6% in the test on MCF7 breast; 90% in the test on HCT-116 colon. Besides, the values for the growth in the test on HCC-2998 colon and in the test with KM12 colon were 96.3% and 98.7%, respectively.

Regarding `CN1CCC(CNc2ccc3ncc(-c4cccc(OC(F)(F)F)c4)n3n2)CC1`, the growth was -79.5% (active) in the test on T-47D breast; -0.185% (active) in the test on BT-549 breast; -95.8% (active) in the test with MDA-MB-435 melanoma; -61.9% (active) in the test on SW-620 colon; -49.5% (active) in the test with MCF7 breast; -75.1% (active) with HCT-116 colon. For the same molecule, the growth in the test with HCC-2998 colon was -84.4% (active); in the test on KM12 colon it was -1.37% (active).

With `Cn1cc(-c2ccc(F)c(C(F)(F)F)c2)nc1C1CCN(c2ncnc3[nH]ncc23)CC1`, the growth in the test with T-47D breast is 25.8%; in the test on BT-549 breast, 43.1%; with MDA-MB-435 melanoma, 93.3%; in the test on SW-620 colon, 89.2%; in the test with MCF7 breast, 61.4%; in the test on HCT-116 colon, 68.9%. The growth with HCC-2998 colon was 95.5%; in the test with KM12 colon, 73.5%.

Turning to `CCCCCCCCCCCC[n+]1ccccc1`, the growth was 4.67% (active) in the test on T-47D breast; -37.4% (active) in the test on BT-549 breast; -16.5% (active) in the test on MDA-MB-435 melanoma; 10.7% with SW-620 colon; 5.23% (active) with MCF7 breast; 6.26% (active) in the test with HCT-116 colon. The values for the growth in the test with HCC-2998 colon and with KM12 colon were 9.96% (active) and -48.1% (active), respectively.

As for `COc1cc(OC)c(/C=C/S(=O)(=O)Cc2ccc(OC)c(NCC(=O)O)c2)c(OC)c1`, the growth in the test with T-47D breast is 52.7%; in the test with BT-549 breast, 6.04% (active); with MDA-MB-435 melanoma, -30.5% (active); in the test with SW-620 colon, 24.5%; with MCF7 breast, 13.1%; with HCT-116 colon, 6.42% (active). For the same molecule, the growth in the test on HCC-2998 colon is 5.81% (active); in the test on KM12 colon it was 5.06% (active).

`COc1ccc2c(CCCc3ccc(Cl)cc3Cl)c3[n+](cc2c1OC)CCc1cc2c(cc1-3)OCO2`: the growth with T-47D breast was 3.35% (active); in the test with BT-549 breast, -28% (active); in the test with MDA-MB-435 melanoma, -71.2% (active); with SW-620 colon it was 4.21% (active); in the test with MCF7 breast it was 6.01% (active); with HCT-116 colon, -11.6% (active). For the same molecule, the values for the growth in the test with HCC-2998 colon and in the test with KM12 colon were -83.7% (active) and -55.3% (active), respectively.

Turning to `O=c1[nH]ccc2c(S(=O)(=O)N3CCCNCC3)cccc12`, the growth in the test on T-47D breast was 37.7%; with BT-549 breast, 61.3%; with MDA-MB-435 melanoma, 88%; with SW-620 colon, 91.1%; with MCF7 breast, 85.9%; in the test with HCT-116 colon it was 81.5%. Further, the figures for the growth with HCC-2998 colon and in the test with KM12 colon were 92.2% and 93.3%, respectively.

As to `CC(C)(C)OC(=O)N1CCC(O)[C@@H](O[Si](c2ccccc2)(c2ccccc2)C(C)(C)C)[C@H]1/C=C/c1ccccc1` (some centres undefined), the growth with T-47D breast was 21.4%; with BT-549 breast, 63%; with MDA-MB-435 melanoma, 57.4%; with SW-620 colon, 50.9%; in the test with MCF7 breast it was 36.6%; with HCT-116 colon it was 24.9%. The growth is 44.8% in the test with HCC-2998 colon and 47% with KM12 colon.
